For assay [1], the target named is human Neurokinin, NK2 Receptor, TACR2 (gene 6865) (UniProt P21452). Description: NVS_GPCR_hNK2: NovaScreen (NVS) G Protein-Coupled Receptor Assay for human Neurokinin, NK2 Receptor (AID 2283278).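 Further: actives reduce bound radioligand signal relative to DMSO baseline.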 Put shortly: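 Filter-based scintillation counting measured radioligand bound to receptor extracted from CHO cells, 4 hours after compound addition. Chemicals screened first at 25 uM in duplicate, with actives retested in concentration series relative to DMSO.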
Sequence of human Neurokinin, NK2 Receptor, TACR2 (gene 6865) (P21452 whole entry, looked up): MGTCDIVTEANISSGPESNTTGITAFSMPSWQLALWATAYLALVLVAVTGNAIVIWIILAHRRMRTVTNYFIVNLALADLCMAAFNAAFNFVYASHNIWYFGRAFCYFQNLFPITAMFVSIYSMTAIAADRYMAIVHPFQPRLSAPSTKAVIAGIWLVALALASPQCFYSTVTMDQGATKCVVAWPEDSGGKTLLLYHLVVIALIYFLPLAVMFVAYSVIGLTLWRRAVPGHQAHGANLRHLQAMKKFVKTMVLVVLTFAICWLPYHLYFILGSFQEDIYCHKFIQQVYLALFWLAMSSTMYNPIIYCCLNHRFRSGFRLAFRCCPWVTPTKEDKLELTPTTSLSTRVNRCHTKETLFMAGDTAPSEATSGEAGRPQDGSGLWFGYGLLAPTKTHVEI

Assay [2] has as its target rat Serotonin, 5-Hydroxytryptamine Receptor (5HT), Non-Selective Binding, Htr1a (gene 24473) (UniProt P19327). Description: NVS_GPCR_r5HT_NonSelective: NovaScreen (NVS) G Protein-Coupled Receptor Assay for rat Serotonin, 5-Hydroxytryptamine Receptor (5HT), Non-Selective Binding (AID 2283295). Put shortly:
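Radioligand displacement on rat cortical membranes, 1 h incubation, filter-based scintillation counting. Primary duplicates at 25 uM, actives retested in concentration series; loss of signal fitted against DMSO as baseline.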

Assay [3] addresses Muscarinic acetylcholine receptor M5 (Homo sapiens) (UniProt P08912). Description: NVS_GPCR_hM5: NovaScreen (NVS) G Protein-Coupled Receptor Assay for human Muscarinic, M5 Receptor (AID 2283275). Put shortly:
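Radioligand displacement on CHO-derived membrane preparations, 1 h, filter-based scintillation counting. Single-concentration duplicate screen at 25 uM; hits (e.g. 30% inhibition) retested in singleton concentration-response up to 50 uM. Loss of binding fitted versus DMSO.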

For assay [4], the system named is rabbit Platelet Activating Factor Receptor (PAF), gene 100354046. Description: NVS_GPCR_rabPAF: NovaScreen (NVS) G Protein-Coupled Receptor Assay for rabbit Platelet Activating Factor Receptor (PAF) (AID 2283287). The method, boiled down: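 Rabbit platelet membrane preparation; radioligand displacement read by filter-based scintillation counting 1 h after dosing, loss of signal versus DMSO. Primary screen in duplicate at 25 uM, actives followed up in concentration series.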

Assay [5] addresses mouse Cholecystokinin, CCK1 Receptor (CCKA), Cckar (gene 12425) (UniProt O08786). Kind of assay: NVS_GPCR_mCCKAPeripheral: NovaScreen (NVS) G Protein-Coupled Receptor Assay for mouse Cholecystokinin, CCK1 Receptor (CCKA) (AID 2283285). Put shortly:
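Radioligand competitive displacement on mouse pancreatic membranes, 2 h incubation; filter-based scintillation counting, loss of signal versus DMSO. Single-concentration screen at 25 uM in duplicate, actives retested in concentration-response up to 50 uM.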

Assay [6] has as its target guinea pig Serotonin, 5-Hydroxytryptamine Receptor 4 (5HT4), HTR4 (gene 100135548) (UniProt O70528). Description: NVS_GPCR_g5HT4: NovaScreen (NVS) G Protein-Coupled Receptor Assay for guinea pig Serotonin, 5-Hydroxytryptamine Receptor 4 (5HT4) (AID 2283294). The method, boiled down: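 Guinea pig striatal membranes; radioligand competitive displacement, filtration and scintillation counting after 1 h. Primary screen in duplicate at 25 uM; actives then tested in concentration series; loss of binding signal fitted relative to DMSO.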

The target in assay [7] is human Opioid Receptor Delta 1 (Opiate D1), OPRD1 (gene 4985) (UniProt P41143). Kind of assay: NVS_GPCR_hOpiate_D1: NovaScreen (NVS) G Protein-Coupled Receptor Assay for human Opioid Receptor Delta 1 (Opiate D1) (AID 2283280). Put shortly: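 Radioligand displacement on membranes from CHO cells expressing the receptor, read by filter scintillation counting 1 h after dosing. Duplicate single-point screen at 25 uM, then concentration series for actives; loss of signal versus DMSO.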
Sequence of human Opioid Receptor Delta 1 (Opiate D1), OPRD1 (gene 4985) (P41143 whole entry, looked up): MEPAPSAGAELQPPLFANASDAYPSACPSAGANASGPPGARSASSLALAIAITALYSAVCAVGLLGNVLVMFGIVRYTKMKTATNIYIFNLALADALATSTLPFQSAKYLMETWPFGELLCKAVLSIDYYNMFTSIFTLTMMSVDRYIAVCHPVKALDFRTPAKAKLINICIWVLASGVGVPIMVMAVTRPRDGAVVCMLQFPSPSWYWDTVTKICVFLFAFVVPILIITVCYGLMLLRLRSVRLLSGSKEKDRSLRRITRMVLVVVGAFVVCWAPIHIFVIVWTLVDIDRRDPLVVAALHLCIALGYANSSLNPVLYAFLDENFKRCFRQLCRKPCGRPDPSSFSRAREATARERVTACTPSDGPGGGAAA

The target of assay [8] is human Orphanin, Opioid Related Nociceptin Receptor 1 (ORL1), OPRL1 (gene 4987) (UniProt P41146). Kind of assay: NVS_GPCR_hORL1: NovaScreen (NVS) G Protein-Coupled Receptor Assay for human Orphanin, Opioid Related Nociceptin Receptor 1 (ORL1) (AID 2283283). Put shortly:
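Filter-based radioligand displacement with receptor extracted from HEK293 cells, read 1 hour after dosing by scintillation counting. Duplicate single-point screen at 25 uM; qualifying chemicals then run in concentration-response to 50 uM, analysed relative to DMSO.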

Assay [9] concerns the target rat Serotonin, 5-Hydroxytryptamine Receptor 1 (5HT1), Non-Selective Binding, Htr1a (gene 24473) (UniProt P19327). Kind of assay: NVS_GPCR_r5HT1_NonSelective: NovaScreen (NVS) G Protein-Coupled Receptor Assay for rat Serotonin, 5-Hydroxytryptamine Receptor 1 (5HT1), Non-Selective Binding (AID 2283286). The method, boiled down:
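Rat cortical membranes, radioligand displacement, 1 h incubation, read by filter scintillation. Primary screen in duplicate at 25 uM. Hits (e.g. ≥30% inhibition) went to concentration-response up to 50 uM, fitted as loss of binding versus DMSO.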

In assay [10] the target is guinea pig Bradykinin Receptor B2 (BK2), BDKRB2 (gene 100135486) (UniProt O70526). Kind of assay: NVS_GPCR_gBK2: NovaScreen (NVS) G Protein-Coupled Receptor Assay for guinea pig Bradykinin Receptor B2 (BK2) (AID 2283292). The method, boiled down:
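Radioligand displacement on guinea pig ileum membranes for 1 h, read by filter-based scintillation counting; loss of signal relative to DMSO. Compounds were screened in duplicate at 25 uM, and those passing the threshold were retested in concentration-response up to 50 uM.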

For assay [11], the target named is human Neuropeptide Receptor Y1 (NPY1), NPY1R (gene 4886) (UniProt P25929). Description: NVS_GPCR_hNPY1: NovaScreen (NVS) G Protein-Coupled Receptor Assay for human Neuropeptide Receptor Y1 (NPY1) (AID 2283276). Put shortly: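 Cell-free radioligand binding using receptor extracted from SK-N-MC cells, 1 h incubation, filter-based scintillation counting. Primary screen single concentration 25 uM in duplicate; actives followed in concentration series. Loss of bound signal scored versus DMSO.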
Sequence of human Neuropeptide Receptor Y1 (NPY1), NPY1R (gene 4886) (P25929 whole entry, looked up): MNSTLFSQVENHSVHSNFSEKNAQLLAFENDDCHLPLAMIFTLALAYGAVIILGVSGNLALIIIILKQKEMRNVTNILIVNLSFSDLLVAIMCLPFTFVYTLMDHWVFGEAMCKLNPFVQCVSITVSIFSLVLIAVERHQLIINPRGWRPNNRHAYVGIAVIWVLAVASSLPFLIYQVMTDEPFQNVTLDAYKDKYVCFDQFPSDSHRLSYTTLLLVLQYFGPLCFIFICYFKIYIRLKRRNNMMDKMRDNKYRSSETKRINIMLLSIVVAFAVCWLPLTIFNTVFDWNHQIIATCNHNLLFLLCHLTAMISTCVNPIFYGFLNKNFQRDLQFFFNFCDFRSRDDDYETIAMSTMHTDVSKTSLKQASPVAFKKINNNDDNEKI

The target in assay [12] is Neuropeptide Y receptor type 2 (Homo sapiens) (UniProt P49146). Description: NVS_GPCR_hNPY2: NovaScreen (NVS) G Protein-Coupled Receptor Assay for human Neuropeptide Receptor Y2 (NPY2) (AID 2283277). The method, boiled down: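 Radioligand binding on membranes extracted from SK-N-MC cells, cell-free, read 1 h after dosing by filter-based scintillation counting. Loss of signal vs DMSO. Primary screen in duplicate at 25 uM; actives followed up in concentration-response up to 50 uM.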
Sequence of Neuropeptide Y receptor type 2 (Homo sapiens) (P49146 whole entry, looked up): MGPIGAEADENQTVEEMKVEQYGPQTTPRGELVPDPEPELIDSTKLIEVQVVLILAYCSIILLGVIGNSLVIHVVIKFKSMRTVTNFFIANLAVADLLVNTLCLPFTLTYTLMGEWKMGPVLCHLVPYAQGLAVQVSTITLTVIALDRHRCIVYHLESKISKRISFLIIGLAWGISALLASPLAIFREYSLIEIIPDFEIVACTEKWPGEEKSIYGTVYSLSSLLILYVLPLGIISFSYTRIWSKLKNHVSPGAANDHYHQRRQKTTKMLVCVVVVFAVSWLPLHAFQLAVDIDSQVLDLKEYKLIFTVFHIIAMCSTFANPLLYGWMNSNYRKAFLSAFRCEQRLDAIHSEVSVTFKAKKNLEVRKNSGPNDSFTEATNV

The target of assay [13] is human Thromboxane A2 Receptor (TXA2), TBXA2R (gene 6915) (UniProt P21731). Kind of assay: NVS_GPCR_hTXA2: NovaScreen (NVS) G Protein-Coupled Receptor Assay for human Thromboxane A2 Receptor (TXA2) (AID 2283282).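 Further: actives reduce bound radioligand signal relative to DMSO baseline.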 Put shortly:
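Screening ran at 25 uM in duplicate, with concentration series for confirmed actives. Each test measures radioligand binding to human platelet protein after 1 h, cell-free, using filter-based scintillation detection of signal loss relative to DMSO.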

In assay [14] the target is rat Adrenergic, Alpha 1, Non-selective Receptor (Adra1), Adra1a (gene 29412) (UniProt P43140). Description: NVS_GPCR_rAdra1_NonSelective: NovaScreen (NVS) G Protein-Coupled Receptor Assay for rat Adrenergic, Alpha 1, Non-selective Receptor (Adra1) (AID 2283289). The method, boiled down: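 Rat forebrain membranes; radioligand displacement read by filter-based scintillation counting 1 h after dosing. Primary screen in duplicate at 25 uM; hits (e.g. ≥30% inhibition) rerun as concentration–response to 50 uM max. Fitted versus DMSO.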
Sequence of rat Adrenergic, Alpha 1, Non-selective Receptor (Adra1), Adra1a (gene 29412) (P43140 whole entry, looked up): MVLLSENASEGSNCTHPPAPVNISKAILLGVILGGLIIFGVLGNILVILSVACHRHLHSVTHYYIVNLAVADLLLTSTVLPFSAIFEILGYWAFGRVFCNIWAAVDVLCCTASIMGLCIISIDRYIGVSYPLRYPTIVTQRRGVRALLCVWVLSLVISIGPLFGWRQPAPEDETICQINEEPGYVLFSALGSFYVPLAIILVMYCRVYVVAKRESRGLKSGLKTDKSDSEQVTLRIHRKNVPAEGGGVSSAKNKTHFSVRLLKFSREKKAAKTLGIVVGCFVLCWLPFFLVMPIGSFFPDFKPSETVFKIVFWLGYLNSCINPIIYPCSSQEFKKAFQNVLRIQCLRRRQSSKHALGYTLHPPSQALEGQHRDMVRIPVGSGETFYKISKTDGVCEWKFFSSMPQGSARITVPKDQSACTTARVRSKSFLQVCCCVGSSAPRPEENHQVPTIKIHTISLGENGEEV

The target in assay [15] is mouse Cholecystokinin, CCK2 Receptor (CCKB), Cckbr (gene 12426) (UniProt P56481). Description: NVS_GPCR_mCKKBCentral: NovaScreen (NVS) G Protein-Coupled Receptor Assay for mouse Cholecystokinin, CCK2 Receptor (CCKB) (AID 2283293). The method, boiled down:
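Radioligand displacement binding on mouse forebrain membranes, 2 h exposure, filter-based scintillation counting. Primary screen in duplicate at 25 uM; actives (e.g. ≥30% inhibition) retested in concentration-response up to 50 uM; loss of binding signal relative to DMSO.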

Assay [16] concerns guinea pig Atrionatriuretic Peptide Receptor A (ANPA), gene 100135578. Kind of assay: NVS_GPCR_gANPA: NovaScreen (NVS) G Protein-Coupled Receptor Assay for guinea pig Atrionatriuretic Peptide Receptor A (ANPA) (AID 2283291). Put shortly:
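Radioligand binding to guinea pig cerebellar membranes was measured after 1 h by filter-based scintillation counting. Chemicals were tested in duplicate at 25 uM, with hits run in concentration-response to a maximum of 50 uM. Binding loss was fitted against DMSO.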

For assay [17], the target named is human Vasopressin 1A Receptor (V1A), AVPR1A (gene 552) (UniProt P37288). Kind of assay: NVS_GPCR_hV1A: NovaScreen (NVS) G Protein-Coupled Receptor Assay for human Vasopressin 1A Receptor (V1A) (AID 2283284). The method, boiled down: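 Cell-free radioligand displacement on human platelet preparations, 1.5 h incubation, filter-based scintillation counting. Chemicals first tested in duplicate at 25 uM; actives then run in concentration-response up to 50 uM, loss of signal fitted against DMSO.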

The target in assay [18] is human Purinergic Receptor P2Y, P2RY1 (gene 5028) (UniProt P47900). Description: NVS_GPCR_hPY2: NovaScreen (NVS) G Protein-Coupled Receptor Assay for human Purinergic Receptor P2Y (AID 2283281). The method, boiled down:
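Cell-free radioligand binding using U937-derived protein, 1 h after dosing, filter-based scintillation counting. Screened in duplicate at 25 uM; actives rerun as concentration-response up to 50 uM; loss of signal versus DMSO.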

Results filed as inconclusive are left out. Active and inactive are the calls of the source. How the source made its calls: active means hit-call score of the fitted dose curve at least 0.9, where 1 is the maximum; inconclusive means response in the unintended direction; inactive means score below 0.9.

In general, AC50 refers to the midpoint of the concentration-response curve, whichever way the signal moves.

Sequence of guinea pig Serotonin, 5-Hydroxytryptamine Receptor 4 (5HT4), HTR4 (gene 100135548) (O70528 whole entry, looked up): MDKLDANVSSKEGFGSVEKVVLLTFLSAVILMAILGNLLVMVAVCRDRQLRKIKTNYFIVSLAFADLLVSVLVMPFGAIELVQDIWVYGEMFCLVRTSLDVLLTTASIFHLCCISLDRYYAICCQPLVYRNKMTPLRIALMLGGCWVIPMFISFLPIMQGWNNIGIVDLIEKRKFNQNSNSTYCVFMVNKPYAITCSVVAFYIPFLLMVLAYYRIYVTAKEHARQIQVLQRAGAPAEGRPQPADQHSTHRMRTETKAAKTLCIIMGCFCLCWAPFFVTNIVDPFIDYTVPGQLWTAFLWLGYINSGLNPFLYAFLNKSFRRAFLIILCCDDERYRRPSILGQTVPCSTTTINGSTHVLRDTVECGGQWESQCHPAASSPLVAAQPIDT
Sequence of guinea pig Bradykinin Receptor B2 (BK2), BDKRB2 (gene 100135486) (O70526 whole entry, looked up): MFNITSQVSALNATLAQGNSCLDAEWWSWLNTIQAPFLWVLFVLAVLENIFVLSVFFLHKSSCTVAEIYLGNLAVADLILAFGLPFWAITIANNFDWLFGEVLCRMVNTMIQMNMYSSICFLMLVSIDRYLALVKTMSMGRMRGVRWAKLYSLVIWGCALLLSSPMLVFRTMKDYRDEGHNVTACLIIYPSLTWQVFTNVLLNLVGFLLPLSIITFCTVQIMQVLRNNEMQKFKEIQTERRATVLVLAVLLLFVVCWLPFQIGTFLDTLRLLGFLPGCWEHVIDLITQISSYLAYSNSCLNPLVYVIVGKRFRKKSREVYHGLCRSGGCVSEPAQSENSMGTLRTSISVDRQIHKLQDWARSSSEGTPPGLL
Sequence of Muscarinic acetylcholine receptor M5 (Homo sapiens) (P08912 whole entry, looked up): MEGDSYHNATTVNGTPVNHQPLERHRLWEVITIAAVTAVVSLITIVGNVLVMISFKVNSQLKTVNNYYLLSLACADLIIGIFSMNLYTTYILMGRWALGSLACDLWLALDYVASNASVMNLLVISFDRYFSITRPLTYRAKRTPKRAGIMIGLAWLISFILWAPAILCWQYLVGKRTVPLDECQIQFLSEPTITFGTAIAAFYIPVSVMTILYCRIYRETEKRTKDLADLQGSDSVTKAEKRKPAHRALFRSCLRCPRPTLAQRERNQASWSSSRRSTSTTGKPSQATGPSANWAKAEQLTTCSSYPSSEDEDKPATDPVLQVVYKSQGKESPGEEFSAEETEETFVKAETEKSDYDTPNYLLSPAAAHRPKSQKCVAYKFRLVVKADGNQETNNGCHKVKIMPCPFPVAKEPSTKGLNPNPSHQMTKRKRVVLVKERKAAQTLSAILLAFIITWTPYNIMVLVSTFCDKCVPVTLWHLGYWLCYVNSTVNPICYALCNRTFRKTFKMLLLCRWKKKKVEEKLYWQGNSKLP
Sequence of human Orphanin, Opioid Related Nociceptin Receptor 1 (ORL1), OPRL1 (gene 4987) (P41146 whole entry, looked up): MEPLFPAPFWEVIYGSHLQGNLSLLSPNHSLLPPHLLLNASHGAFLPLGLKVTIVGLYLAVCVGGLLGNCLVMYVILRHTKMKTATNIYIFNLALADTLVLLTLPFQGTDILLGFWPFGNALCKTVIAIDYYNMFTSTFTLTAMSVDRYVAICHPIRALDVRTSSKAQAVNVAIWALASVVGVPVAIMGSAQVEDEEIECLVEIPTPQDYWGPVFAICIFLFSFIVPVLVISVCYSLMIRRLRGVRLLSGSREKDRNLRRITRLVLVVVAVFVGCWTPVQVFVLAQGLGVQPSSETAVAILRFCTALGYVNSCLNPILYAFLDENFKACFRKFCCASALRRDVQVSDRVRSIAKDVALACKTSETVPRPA
Sequence of mouse Cholecystokinin, CCK1 Receptor (CCKA), Cckar (gene 12425) (O08786 whole entry, looked up): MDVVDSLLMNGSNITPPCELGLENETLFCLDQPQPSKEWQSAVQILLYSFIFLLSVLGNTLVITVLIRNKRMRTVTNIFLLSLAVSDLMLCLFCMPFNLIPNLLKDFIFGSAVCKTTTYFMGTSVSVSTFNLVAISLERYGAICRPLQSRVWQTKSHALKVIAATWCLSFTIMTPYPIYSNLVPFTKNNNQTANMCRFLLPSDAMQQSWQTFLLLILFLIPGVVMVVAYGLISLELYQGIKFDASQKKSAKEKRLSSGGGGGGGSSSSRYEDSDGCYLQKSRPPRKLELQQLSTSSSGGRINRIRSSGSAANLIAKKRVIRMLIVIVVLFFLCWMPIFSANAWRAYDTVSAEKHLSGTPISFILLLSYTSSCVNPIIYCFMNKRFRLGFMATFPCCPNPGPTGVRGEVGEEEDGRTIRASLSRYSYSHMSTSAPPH
Sequence of rat Serotonin, 5-Hydroxytryptamine Receptor 1 (5HT1), Non-Selective Binding, Htr1a (gene 24473) (P19327 whole entry, looked up): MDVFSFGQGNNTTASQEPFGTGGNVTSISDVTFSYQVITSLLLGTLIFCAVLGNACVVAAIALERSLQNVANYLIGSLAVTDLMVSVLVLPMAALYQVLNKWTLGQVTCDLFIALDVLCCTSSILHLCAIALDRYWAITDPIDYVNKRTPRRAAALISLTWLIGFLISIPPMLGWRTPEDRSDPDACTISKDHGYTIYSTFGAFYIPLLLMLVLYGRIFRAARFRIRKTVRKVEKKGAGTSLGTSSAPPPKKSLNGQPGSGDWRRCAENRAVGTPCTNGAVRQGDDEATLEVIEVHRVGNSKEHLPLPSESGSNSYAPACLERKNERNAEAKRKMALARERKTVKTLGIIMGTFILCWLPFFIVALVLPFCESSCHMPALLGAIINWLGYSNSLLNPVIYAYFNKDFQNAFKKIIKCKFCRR
Sequence of human Thromboxane A2 Receptor (TXA2), TBXA2R (gene 6915) (P21731 whole entry, looked up): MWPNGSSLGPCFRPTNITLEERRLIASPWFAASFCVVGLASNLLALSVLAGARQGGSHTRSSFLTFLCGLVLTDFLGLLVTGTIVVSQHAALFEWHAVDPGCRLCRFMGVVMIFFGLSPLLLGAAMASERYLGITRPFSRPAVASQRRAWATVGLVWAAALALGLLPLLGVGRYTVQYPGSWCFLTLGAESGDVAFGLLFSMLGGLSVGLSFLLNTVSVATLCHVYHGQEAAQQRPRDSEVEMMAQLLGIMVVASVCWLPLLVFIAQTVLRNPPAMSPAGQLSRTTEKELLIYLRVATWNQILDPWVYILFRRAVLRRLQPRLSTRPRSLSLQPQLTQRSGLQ

Take `C[C@]12C=CC3=C4CCC(=O)C=C4CC[C@H]3[C@@H]1CC[C@@H]2O`: the AC50 in assay [1] was 15.6 µM (active).
In the case of `OCCCl`, the result in assay [2] was inactive.
Turning to `c1ccc(C2CO2)cc1` (centres undefined), in [3], the result was inactive.
With `CC(C)N(Cc1ccccc1)C(=O)C(C)(C)C`, the half-maximal activity concentration (AC50) in [4] was 13.1 µM (active).
For `CN(C)[C@@H]1C(=O)C(C(N)=O)=C(O)[C@@]2(O)C(=O)C3=C(O)c4c(O)cccc4[C@@](C)(O)[C@H]3C[C@@H]12`, the concentration at half-maximal activity (AC50) in assay [5] is 25 µM (active).
As for `Cc1ccc(N)c(N)c1`, the molecule was classed as inactive in assay [1] and in [6].
For `COP(=S)(OC)SCN1C(=O)c2ccccc2C1=O`, the concentration at half-maximal activity (AC50) is 8.63 µM (active) in [1], 44.4 µM (active) in [8] and 14.9 µM (active) in [4]. Moreover, the molecule was classed as inactive in assay [7] and in assay [9].
As for `O=P(OCCCl)(OCCCl)OCCCl`, the outcome in [7] was inactive.
For the molecule `CC(C)COC(=O)c1ccccc1C(=O)OCC(C)C`, the molecule was classed as inactive in assay [6].
Turning to `N#CC(Br)(Br)C(N)=O`, the result in assay [1] was inactive. Further, in [8], the half-maximal activity concentration (AC50) was 41.2 µM (active).
For `CCCSC(=O)N(CCC)CCC`, the molecule was called inactive in [10].
On to `CCOc1cccc(C2(N3CCN(c4ccccc4)CC3)CCC(C)CC2)c1` (centres undefined), for which, in assay [11], the molecule was called inactive.
Take `[Cl-].[Cl-].[Hg+2]`: the AC50 was 0.428 µM (active) in [3]; 14.7 µM (active) in assay [11]; 8.85 µM (active) in [12]; 0.838 µM (active) in [1]; 275 nM (active) in assay [7]; 0.321 µM (active) in assay [8]. Besides, the AC50 in assay [5] was 18 µM (active); in assay [4] it was 36.7 µM (active); in [14], 2.86 µM (active); in assay [10], 25 µM (active); in assay [15], 38.6 µM (active); in assay [6], 7.68 µM (active). Further, the result in assay [13] was inactive.
On to `COc1cc(C=O)cc2c1[C@H](COC(N)=O)[C@]1(OC(C)=O)ON2C[C@H]2[C@@H]1N2C(C)=O`, for which the molecule was classed as inactive in assay [16].
In the case of `Oc1ccccc1Cl`, the result in assay [4] was inactive.
On to `CCC[CH2][Sn]([Cl])([CH2]CCC)[CH2]CCC`, for which, in assay [3], the outcome was inactive. In addition, the half-maximal activity concentration (AC50) in assay [11] is 1.58 µM (active); in [12], 10.3 µM (active); in assay [1], 1.08 µM (active); in [7] it was 593 nM (active); in assay [13], 1.77 µM (active); in assay [8] it was 1.21 µM (active). Besides, the AC50 is 7.85 µM (active) in assay [17]; 0.228 µM (active) in assay [5]; 17.2 µM (active) in [9]; 5.79 µM (active) in assay [4]; 8.26 µM (active) in assay [14]; 10.6 µM (active) in assay [10]. Besides, the concentration at half-maximal activity (AC50) was 2.25 µM (active) in [15], 3 µM (active) in assay [6] and 12 µM (active) in assay [2].
For `CCCCCCCCn1sccc1=O`, the concentration at half-maximal activity (AC50) in [11] is 6.28 µM (active); in assay [13], 9.13 µM (active); in [8], 14.1 µM (active); in assay [6] it was 20.2 µM (active). Besides, the molecule was called inactive in assay [18].
For the molecule `Nc1cc(Cl)cc(C(=O)O)c1Cl`, in assay [13], the outcome was inactive.
Take `O=C(Oc1ccc(Br)cc1)N1CCN2CCC1CC2`: the AC50 was 15.7 µM (active) in [3] and 14.8 µM (active) in [6]. Besides, in [14], the molecule was called inactive.
Turning to `Cc1ccc(N=C=O)cc1N=C=O`, the molecule was classed as inactive in [9].
Take `CN(C)C(=O)Nc1ccc(Cl)cc1`: in assay [13], the outcome was inactive.
Turning to `Oc1ccc2ccc3cccc4ccc1c2c34`, the outcome in assay [1] and in [13] was inactive.
Consider `C=CCc1ccc2c(c1)OCO2`, for which the result in assay [14] was inactive.
`Cc1cc(N=Nc2ccccc2C)ccc1N`: in assay [5], the molecule was classed as inactive.

Values taken from PubChem BioAssay (EPA / NIEHS).
